Inconclusive results are not listed. Active and inactive are the calls of the source. The call rests on the fitted dose curve; in most records, active means well fitted inhibition curve with a large enough effect; inconclusive means small, poorly fitted or top-dose-only effect; inactive means no such curve, though single readings can be large or run the other way.
assay: Confirmatory qHTS for Identification of Small Molecule Inhibitors of Huntingtin Promoter Activity; conditions: HEK293 HTT promoter firefly luciferase reporter, 24 h; series mostly up to 57.5 µM; further: nearly all actives have a fitted effect of over 65% in size
From the text: Assay Provider: Russell L. Margolis M.D.
Department Neurology, Johns Hopkins University School of Medicine, Baltimore, MD
Huntington's Disease (HD) is a neurodegenerative disorder caused by a CAG repeat expansion in exon 1 of huntingtin (HTT). While there are currently no disease-modifying treatments for HD, recent efforts have focused on development of nucleotide-based therapeutics to lower HTT expression. As an alternative to siRNA or oligonucleotide methods, we hypothesized that suppression of HTT expression might be accomplished by small molecules that either (1) directly decrease HTT expression by suppressing HTT promoter activity or (2) indirectly decrease HTT expression by increasing the promoter activity of HTT-AS, the gene antisense to HTT that appears to inhibit expression of HTT.
We developed and employed a high throughput screen for modifiers of HTT and HTT-AS promoter activity using luminescent reporter HEK293 cells; of the 52,041 compounds tested, we identified 898 replicable hits. We used a rigorous stepwise approach to assess compound toxicity and the capacity of the compounds to specifically lower huntingtin protein in 5 different cell lines, including HEK293 cells, HD lymphoblastoid cells, mouse primary neurons, HD iPSCs differentiated into cortical-like neurons, and HD hESCs. We found no compounds which were able to lower huntingtin without lowering cell viability in all assays, though the potential efficacy of a few compounds at non-toxic doses could not be excluded.
SEQUENCE No. (1, 2, 3, etc.); […] (e.g., Cells, Incubation, Reagent, etc.); VALUE and DESCRIPTION.
1; Reagent; 4 uL; 2,500 Hek293 luciferase reporter cells per wells
3; Compound; 23 nL; Control inhibitor / compound library
5; Reagent; 2.5 uL; Firefly Luc reagent; Dual-Glo Luciferase Reporter Assay System (Promega)
6; Time; 10 min; room temperature incubation
7; Detection; Luminescence; FLuc
NOTES (numbers refer to sequence above)
1; High-throughput screening, measuring luminescence from a Hek293 luciferase reporter, was performed in 1,536 well white-walled tissue-culture treated plates. 2,500 cells were plated in 4 uL of Opti-MEM per well using a Multidrop Combi Reagent Dispenser (ThermoFisher).
2; Assay plates were cultured for 24 hours.
3; Control inhibitor (PTC124; final concentration of 50 uM) and compound library (at final concentrations of 460 nM - 57.5 uM) were added to the assay plate using the Kalypsis Pintool Robotic System equipped with 1536 pinheads.
4; Cells were then incubated for 24 hours at 37C prior to luminescence measurements.
5; In all cases, luminescence was measured using the Dual-Glo Luciferase Reporter Assay System (Promega) following the manufacturer's instructions.
6; Room temperature incubation.
7; Luminescence signal was obtained using the PerkinElmer ViewLux plate reader. Results were normalized to vehicle control (0% activity) and zero RLU (-100% activity).
Potency means the concentration at half of the fitted maximal effect.

Potency, inactive:
COc1cccc(CNC(=O)c2ccc3nc(N4CCCCC4)sc3c2)c1OC
CC1CCN(C(=O)CN2c3ccc(Br)cc3-c3ccccc3S2(=O)=O)CC1
CCc1ccc2c(c1)-c1ccccc1S(=O)(=O)N2CC(=O)N1CCC(C)CC1
CCCS(=O)(=O)NCCc1sc2nc(-c3ccc(F)cc3)nn2c1C
O=C(C=Cc1ccc(O)cc1)c1ccc(O)cc1O
Cc1cccc(S(=O)(=O)Nc2cccc(-c3ccc(N4CCCCC4)nn3)c2)c1
CC=C1NC(=O)[C@H]2CSSCCC=C[C@H](CC(=O)N[C@H](C(C)C)C(=O)N2)OC(=O)[C@H](C(C)C)NC1=O
COc1ccc2nc(N3CCN(C(=O)CS(=O)(=O)c4ccc(C)cc4)CC3)sc2c1
Cc1ccc(-n2ncc3c(N(C)Cc4ccccc4)ncnc32)cc1
Cc1c(NS(C)(=O)=O)cccc1-c1nc2ccccc2s1
CCN(C(=O)CSc1nc(-c2ccccc2)no1)c1cccc(C)c1
O=C(Nc1nc2cccc(-c3ccc(CN4CCS(=O)(=O)CC4)cc3)n2n1)C1CC1
COc1ccc(NC(=O)Cn2nc(-c3ccncc3)ccc2=O)cc1Cl
COc1ccc(Cn2c(CO)cnc2SCc2ccc(F)cc2)cc1
O=C(NCc1cccnc1)C(=O)NCC(c1cccnc1)N1CCN(c2ccccc2F)CC1 (stereo not given)
Cc1ccc(CN2CCSc3ccc(C(=O)NCC(C)c4ccccc4)cc32)cc1 (stereo not given)
Cc1ccccc1Cn1c(=O)n(Cc2ccco2)c(=O)c2oc3ccccc3c21
COc1ccc(NC(=O)Cn2c(SCc3ccc(C)cc3)nc3cccnc32)cc1OC
COc1ccc(-c2nnc(C3CCN(C(=O)c4ccccc4F)CC3)o2)cc1
COc1ccc(S(=O)(=O)Nc2cc(-c3cn4ccc(C)cc4n3)ccc2C)cc1OC
O=C(O)c1cc(-n2c(/C=C\c3ccc(F)cc3)nc3ccccc3c2=O)ccc1Cl
COc1cc(OC)cc(C(=O)Nc2c(C(=O)Nc3ccc(F)cc3)oc3ccccc23)c1
C#C[C@]1(O)CC[C@H]2[C@H]3CCc4cc(OC)ccc4[C@H]3CC[C@@]21C
Cc1ccc(NC(=O)c2ccc(C)c(S(=O)(=O)N3CCCCCC3)c2)cc1
O=C(Cn1c(=O)oc2cc(S(=O)(=O)N3CCCCC3)ccc21)NCc1ccc(Cl)cc1
O=C(CN1c2ccc(Br)cc2-c2ccccc2S1(=O)=O)N1CCCCC1
Cc1nc(Nc2n[nH]c3c2CN(C(=O)N[C@H](CN(C)C)c2ccccc2)C3(C)C)c2sccc2n1
CCOC(=O)c1ccc(C#Cc2ccc3c(c2)C(C)(C)CCS3)nc1
CCC(=O)N1CCc2cc(S(=O)(=O)NCCC(=O)Nc3ccc(CC)cc3)ccc21
Cc1ccc(S(=O)(=O)n2nc(-c3ccco3)nc2NCc2ccccc2Cl)cc1

Potency, active:
Cc1ccc(C)c(N2CCN(C(=O)C3CCN(c4nc(-c5ccc(C(C)C)cc5)no4)CC3)CC2)c1 0.239 µM
CC(=O)N1CCCc2cc(S(=O)(=O)N3CCCC(C(=O)N4CCN(c5ccccc5)CC4)C3)ccc21 (stereo not given) 9.53 µM
COc1ccc(-c2noc(N3CCC(C(=O)N4CCN(c5cccc(OC)c5)CC4)CC3)n2)cc1 1.35 µM
CC(=O)c1ccc(N2CCN(c3ncnc4c3cnn4-c3cc(Cl)ccc3C)CC2)cc1 7.57 µM
COc1cccc(N2CCN(C(=O)c3cccc(-n4c(C)nc5cccnc54)c3)CC2)c1 23.9 µM
COc1ccc(N2CCN(C(=O)c3ccc4c(=O)n(CCc5ccc(OC)c(OC)c5)c(=O)[nH]c4c3)CC2)cc1 12 µM
Cc1cccc(NC(=O)c2c(NC(=O)C(F)(F)F)sc3c2CCCCC3)c1 2.39 µM
CCOc1ccc(S(=O)(=O)N(C(C)=O)c2ccc3oc(C)c(C(=O)OC)c3c2)cc1 4.78 µM
C[n+]1cc2c3c(ccc2c2ccc4cc5c(cc4c21)OCO5)OCO3 5.86 µM
CCOC(=O)c1ccc(N2C(=O)c3[nH]nc(-c4ccccc4)c3C2c2cccs2)cc1 (stereo not given) 13.5 µM

Source: PubChem BioAssay AID1508621 (National Center for Advancing Translational Sciences (NCATS), 2021)
